# In PubChem BioAssay AID686978 (National Center for Advancing Translational Sciences (NCATS), 2013):
# About 64,000 (15%) of roughly 420,000 compounds were called active. Roughly 27% stayed inconclusive and do not appear here. These entries were drawn from the full list. A number with no mark means an inactive call. Calls come from the whole dose curve; as a rule, active = well fitted inhibition curve with a large enough effect; inconclusive = small, poorly fitted or top-dose-only effect; inactive = flat fitted curve, though single readings scatter.
# Test: qHTS for Inhibitors of human tyrosyl-DNA phosphodiesterase 1 (TDP1): qHTS in cells in absence of CPT; note: nearly all actives have a fitted effect of over 55% in size
# Conditions: DT40 Tdp1-/- hTDP1 cells, no CPT, ATP luminescence, 48 h; activity change, negative = growth inhibition: at 46.2 µM (top of the series)
# Summary of the method: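 Cells were dispensed at 400 per well, compounds added by pin tool, plates incubated ≥48 hr at 37 °C, then CellTiter-Glo added for 30 min at room temperature before luminescence reading. Line: DT40 Tdp1-/- complemented with hTDP1; camptothecin omitted.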
# % is set by controls: 0 for no effect and ±100 for the full control effect; potency is the fitted concentration of half-maximal effect.
SMILES,"activity change, negative = growth inhibition [%]",Potency
CN(C)CCNC(=O)Cc1ccc([N+](=O)[O-])cc1,7.09,
COc1ccc(NC(=O)C2(C)Cc3c(-c4cccc(NC(C)=O)c4)ccnc3O2)cc1 (configuration not stated),,1.16 µM (active)
CO/N=C(\N)c1ccc([N+](=O)[O-])cc1,-16.8,
Cc1ccsc1-c1nc(CSCC(=O)NCCN2CCCC2)c(C)o1,4.82,
COc1ccc(CCNC(=O)CN(C)S(=O)(=O)c2ccc3nc(C)sc3c2)cc1OC,-11.5,
Cc1ccc(NC(=O)CSc2nc3c(c(=O)[nH]2)CN(Cc2ccc4c(c2)OCO4)CC3)cc1C,-27.3,
O=C1CCC/C=C\C[C@@H](CC(=O)N(CCO)Cc2ccccc2)C(=O)NCCO1,-2.52,
Cc1occc1C(=O)Nc1cccc(Cn2cccn2)c1,-25.6,
O=S(=O)(Nc1ccccc1Br)c1cccs1,-16.7,
S=C(NCCc1ccccc1)N1CCCCC1,14.3,
COCCNc1nc(N)c([N+](=O)[O-])c(N2CCCCCC2)n1,-19.5,
Cn1nnnc1SCC(=O)NNC(=O)c1ccc(Br)cc1,-2.95,
Cc1cc2nn(-c3ccc(Cl)cc3)nc2cc1NC(=O)C(C)C,-7.99,
Cc1cc(C)c2nc(NC(=O)c3ccc4c(c3)OCO4)sc2c1,-19.9,
Cc1ccsc1C(=O)N[C@@H](C)c1nnc2ccccn12,-7.07,
O=C(O)c1ccccc1-c1ccccc1C(=O)Nc1nccs1,3.73,
CC(C)(C)c1ccc(S(=O)(=O)N2CCN(C(=O)c3ccc4c(c3)C(=O)N(Cc3ccncc3)C4=O)CC2)cc1,-20.4,
CN(C)C(=O)CCc1ccc2c3c([nH]c2c1)[C@]1(C)[C@@H](C(=O)N2CCOCC2)C[C@H](CC(=O)NCCc2ccccn2)C(=O)N1CC3,6.99,
CC(C)(C)Cc1c(C2CCCCC2)nc2ccc(Br)cn12,-19.5,
O=C(O)c1c(NC(=O)N2CCCC2)sc2c1CCCC2,-12.9,
O=C(CCn1ccc2cc(S(=O)(=O)N3CCCC3)ccc21)NCc1cccc(Cl)c1,,20.6 µM (active)
CCCNC(=S)NC1CC2CCCC(C1)N2CC(C)C (configuration not stated),-5.2,
CCc1ccccc1N1CC(c2nc3ccccc3n2CCCCOc2ccccc2)CC1=O (configuration not stated),-19.2,
Cc1cccc(NC(=S)N2CCCC(c3nc4ccccc4[nH]3)C2)c1 (configuration not stated),7.85,
COc1ccc(N2CCN(S(=O)(=O)c3ccc4c(c3)N(C(C)=O)CCO4)CC2)cc1,-8.63,
CCCc1cc(=O)[nH]c(SCC(=O)Nc2ccc(S(=O)(=O)N3CCCC3)cc2)n1,-2.47,

SMILES,"activity change, negative = growth inhibition [%]",Potency
CN(C)C(CNC(=O)c1ccc(S(=O)(=O)NCc2ccco2)cc1)c1ccccc1 (configuration not stated),-3.83,
O=[N+]([O-])c1ccc(Oc2ccc(F)cc2Br)c2ccncc12,,23.1 µM (active)
O=C(Nc1ncc2c(n1)-c1ccccc1OC2)c1ccc(Cl)cc1,-18.8,
COc1ccc(-c2onc(C)c2C)cc1S(=O)(=O)NCc1cccs1,,18.4 µM (active)
O=S1(=O)CC(N2CCN(CCO)CC2)CN1Cc1cn(Cc2cccc(Cl)c2)nn1 (configuration not stated),6.99,
Cc1ccc2c(CSc3nncs3)cc(=O)oc2c1,-5.24,
CN(C)S(=O)(=O)N1CCN(c2ccc([N+](=O)[O-])cc2)CC1,-25.7,
COc1ccc(-n2c(CNC(=O)c3cc(C(F)(F)F)ccc3Cl)nnc2SC)cc1,-15.9,
CCOC(=O)c1c(NC(=O)Cc2coc3ccc(CC)cc23)sc2c1CCC2,-69.5,
COc1ccccc1CNC(=O)Cn1nc(C)c2nn(-c3ccc(Cl)cc3)c(C)c2c1=O,,23.1 µM (active)
Oc1ccccc1CNc1ncc(Br)cc1Br,-23.9,
COc1ccc(C(=S)Nc2ccccc2)cc1,-15.9,
CCN1C(=O)[C@@H]2[C@@H](c3ccc(-c4ccccc4)cc3)N3CCCC[C@@]3(C(=O)OC)[C@@H]2C1=O,,16.4 µM (active)
CCc1ccc(NC(=O)CN2C(=O)COc3ccc(S(=O)(=O)N4CCCC4)cc32)cc1,-28.2,
COc1cccc(NCCC(=O)c2cccc([N+](=O)[O-])c2)c1,,14.6 µM (active)
CCc1nc2onc(C)c2c(=O)n1CC(=O)O,-5.32,
O=C(CN1CCOCC1)Nc1ccc(NC(=O)CN2CCOCC2)c(Cl)c1,-7.28,
COC(=O)CN1C(=O)N/C(=C/c2ccc(OC)c(C)c2OC)C1=O,0.0276,
COc1ccccc1Nc1ncnc2c1oc1ccccc12,,11.6 µM (active)
C/C(=N\NS(=O)(=O)c1cccc([N+](=O)[O-])c1)c1cc2ccccc2o1,-20.6,
O=C(COC(=O)c1c2c(nc3ccccc13)CCCC2)c1ccc(Br)s1,,7.31 µM (active)
Cc1ccc(C(=O)NCCNC(=O)c2cnccn2)cc1,-18.1,
O=C(c1ccc(O)cc1)c1ccc(C(=O)O)c(C(=O)O)c1,5.6,
CC(C)CN(C(=O)Cn1c(=O)cnc2ccccc21)C1CCS(=O)(=O)C1 (configuration not stated),-1.96,
COc1ccc(NC(=O)c2ccco2)cc1NC(=O)c1ccc(C#N)cc1F,10.2,
Nc1nnnn1/N=C/c1cc([N+](=O)[O-])ccc1O,-19,
